Laboratory results published in PubChem BioAssay (NCATS).
Inconclusive results are not listed. Unmarked numbers belong to inactive results. Active and inactive are the calls of the source. Calls come from the whole dose curve; as a rule, active = well fitted curve in the direction sought with a large enough effect; inconclusive = small, poorly fitted or top-dose-only effect, or another doubt; inactive = no such curve, though single readings can be large; an effect the other way counts as inactive or inconclusive.

Test: Quantitative High-Throughput drug screen in 47 multiple myeloma cell lines against the NCATS MIPE library collection: MOLP8_DSMZ cell viability assay (AID 1918977); note: nearly all actives have a fitted effect of over 45% in size;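 for viability (% of control): 100% = DMSO-only wells and 0% = media-only wells without cells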
Conditions: MOLP8 myeloma viability, CellTiter-Glo ATP luminescence, 48 h; series mostly up to 45.8 µM; viability (% of control): at the top concentration
Summary of the method: (§1)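 Readout: median RLU from CellTiter-Glo after 5 min at room temperature. Preceding step was 48 h drug treatment of 500 cells/well at 37 °C, 5% CO2, with DMSO-only and media-only control wells.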
Potency is the fitted concentration of half-maximal effect.

SMILES | viability (% of control) | Potency
CC(C(=O)O)c1ccc2c(c1)CC(=O)c1ccccc1S2 (stereo unspecified) | 93.7% | –
NC(=O)c1cccnc1 | 97.4% | –
CNS(=O)(=O)CCc1ccc2[nH]cc(C3CCN(C)CC3)c2c1 | 113% | –
Nc1ccc(S(=O)(=O)Nc2ccccn2)cc1 | 113% | –
NS(=O)(=O)c1cc2c(cc1Cl)NC(C(Cl)Cl)NS2(=O)=O (stereo unspecified) | 103% | –
CCCOc1ccc(C(=O)OCCN(CC)CC)cc1N | 128% | –
CN1CCN(c2c(F)cc3c(=O)c(C(=O)O)cn4c3c2OCN4C)CC1 | 124% | –
Cc1ncc([N+](=O)[O-])n1CCO | 123% | –
COc1cc(NS(=O)(=O)c2ccc(N)cc2)nc(OC)n1 | 108% | –
CCCCCCNC(=O)n1cc(F)c(=O)[nH]c1=O | – | 6.62 µM (active)
Cc1nnc(C(=O)NC(C)(C)c2nc(C(=O)NCc3ccc(F)cc3)c(O)c(=O)n2C)o1 | 87.6% | –
COc1cccc(N(C)C(=S)Oc2ccc3c(c2)CCCC3)n1 | 89.7% | –
NC(=O)N1c2ccccc2CC(=O)c2ccccc21 | 102% | –

Test: Quantitative High-Throughput drug screen in 47 multiple myeloma cell lines against the NCATS MIPE library collection: NCIH929_DSMZ cell viability assay (AID 1918978); note: nearly all actives have a fitted effect of over 35% in size
Conditions: NCI-H929 myeloma viability, CellTiter-Glo ATP, 48 h; series mostly up to 45.8 µM; viability, % of control: at the top concentration
Summary of the method: as §1

SMILES | Potency | viability, % of control
COC(=O)Nc1nc2ccc(C(=O)c3ccccc3)cc2[nH]1 | 3.72 µM (active) | –
COc1cc2c(Nc3ccc(Br)cc3F)ncnc2cc1OCC1CCN(C)CC1 | 8.33 µM (active) | –
CC(C(=O)O)c1ccc2c(c1)CC(=O)c1ccccc1S2 (stereo unspecified) | – | 98.5%
CCN(CC)CCn1c(=O)c(Cc2ccc(OC)cc2)nc2ccccc21 | – | 102%
CNC1CCCN(c2c(F)cc3c(=O)c(C(=O)O)cn(C4CC4)c3c2OC)C1 (stereo unspecified) | 1.48 µM (active) | –
CN1CCCC(n2nc(Cc3ccc(Cl)cc3)c3ccccc3c2=O)CC1 (stereo unspecified) | 0.935 µM (active) | –
Cc1nnc(NS(=O)(=O)c2ccc(N)cc2)s1 | – | 112%
CNS(=O)(=O)Cc1ccc2[nH]cc(CCN(C)C)c2c1 | – | 116%
NC(=O)c1cccnc1 | – | 94.8%
CNS(=O)(=O)CCc1ccc2[nH]cc(C3CCN(C)CC3)c2c1 | 0.332 µM (active) | –
Cc1cccc(N(C)C(=S)Oc2ccc3ccccc3c2)c1 | – | 99.8%
N[C@@H](Cc1ccc(O)c(O)c1)C(=O)O | – | 108%
CNC(=O)c1cc(Oc2ccc(NC(=O)Nc3ccc(Cl)c(C(F)(F)F)c3)cc2)ccn1 | 10.5 µM (active) | –
Nc1ccc(S(=O)(=O)Nc2ccccn2)cc1 | – | 106%
CC(C)(C#N)c1cc(Cn2cncn2)cc(C(C)(C)C#N)c1 | – | 101%
NS(=O)(=O)c1cc2c(cc1Cl)NC(C(Cl)Cl)NS2(=O)=O (stereo unspecified) | – | 103%
CCCOc1ccc(C(=O)OCCN(CC)CC)cc1N | – | 94.7%

SMILES | Potency | viability, % of control
CC[C@H](NC(C)C)[C@H](O)c1ccc(O)c2[nH]c(=O)ccc12 | – | 125%
CN1CCN(c2c(F)cc3c(=O)c(C(=O)O)cn4c3c2OCN4C)CC1 | – | 123%
Cc1ncc([N+](=O)[O-])n1CCO | – | 120%
NC(=O)c1cccc(N)c1 | 16.6 µM (active) | –
CC(C)C1CCC(C(=O)N[C@H](Cc2ccccc2)C(=O)O)CC1 (stereo partly specified) | – | 81.5%
COc1cc(NS(=O)(=O)c2ccc(N)cc2)nc(OC)n1 | – | 117%
CCCCCCNC(=O)n1cc(F)c(=O)[nH]c1=O | 11.8 µM (active) | –
Cc1nnc(C(=O)NC(C)(C)c2nc(C(=O)NCc3ccc(F)cc3)c(O)c(=O)n2C)o1 | – | 108%
Cc1noc(NS(=O)(=O)c2ccc(N)cc2)c1C | – | 110%
CC(=O)CC(c1ccccc1)c1c(O)c2ccccc2oc1=O (stereo unspecified) | – | 121%
O=c1oc2c(O)c(O)cc3c(=O)oc4c(O)c(O)cc1c4c23 | – | 121%
COc1cccc(N(C)C(=S)Oc2ccc3c(c2)CCCC3)n1 | – | 106%
OC(Cn1cncn1)(Cn1cncn1)c1ccc(F)cc1F | – | 122%
COc1ccc(-c2ccc3cc(C(=O)O)ccc3c2)cc1C12CC3CC(CC(C3)C1)C2 | – | 137%
NC(=O)N1c2ccccc2CC(=O)c2ccccc21 | – | 120%
C[C@]12C=CC(=O)C=C1CC[C@@H]1[C@@H]2C(=O)C[C@@]2(C)[C@H]1CC[C@]2(O)C(=O)CO | – | 137% [at 23.2 µM]
